Experimental data from PMC7862700, “An all-to-all approach to the identification of sequence-specific readers for epigenetic DNA modifications on cytosine”.

Columns and labels:
Test in all cases: DAPPL (digital affinity profiling via proximity ligation, sequencing); 10 mM Tris-HCl pH 7.5, 50 mM NaCl, 1 mM DTT, 4% glycerol, room temperature, 30 min; GST-TFs on glutathione beads, 16-mer random dsDNA library, 0.1% formaldehyde crosslink after washing; high values mean tight binding
FEV = molecular target: T1, FEV (Homo sapiens, UniProt Q99581 1-238); conditions: protein: recombinant; tags: N-terminal GST; dsDNA, one strand shown
T1 sequence: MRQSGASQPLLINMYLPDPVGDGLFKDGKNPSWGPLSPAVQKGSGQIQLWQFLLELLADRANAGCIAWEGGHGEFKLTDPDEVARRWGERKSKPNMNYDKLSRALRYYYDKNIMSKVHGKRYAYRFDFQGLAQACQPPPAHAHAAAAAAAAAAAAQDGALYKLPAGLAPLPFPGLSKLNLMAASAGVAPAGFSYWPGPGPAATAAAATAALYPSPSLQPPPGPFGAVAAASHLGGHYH
Summary of the method: (§1)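 Binding signal is each hexamer's read frequency for a factor divided by its frequency in the tag-only sample. The factors were GST-fused human transcription factors from yeast, captured on glutathione beads, DNA-barcoded and pooled with that sample. Pools were incubated with 200 nmole of a random double-stranded 16-mer DNA library in Tris/NaCl/DTT/glycerol buffer at room temperature for 30 min, then washed, crosslinked with 0.1% formaldehyde, proximity-ligated with BsaI/T4 ligase (1 h, 37 °C), PCR-amplified and sequenced on an Illumina NextSeq500.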

ETV5 = ETV5 (Homo sapiens, UniProt P41161 1-510); conditions: protein: recombinant; tags: N-terminal GST; dsDNA, one strand shown
Summary of the method: as §1

HSF1 = HSF1 (Homo sapiens, UniProt Q00613 1-529); conditions: protein: recombinant; tags: N-terminal GST; chain copies: 3; dsDNA, one strand shown
Summary of the method: as §1

SPIC = molecular target: T2, SPIC (Homo sapiens, UniProt Q8N5J4 1-248); conditions: protein: recombinant; tags: N-terminal GST; dsDNA, one strand shown
T2 sequence: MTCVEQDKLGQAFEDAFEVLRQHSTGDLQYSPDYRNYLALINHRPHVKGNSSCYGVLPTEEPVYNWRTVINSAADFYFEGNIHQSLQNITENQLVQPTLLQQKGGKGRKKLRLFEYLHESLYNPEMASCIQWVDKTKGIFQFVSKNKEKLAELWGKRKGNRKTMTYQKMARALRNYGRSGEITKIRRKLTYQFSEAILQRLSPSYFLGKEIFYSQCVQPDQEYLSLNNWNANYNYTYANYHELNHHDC
Summary of the method: as §1

ELF4 = ELF4 (Homo sapiens, UniProt Q99607 1-663); conditions: protein: recombinant; tags: N-terminal GST; dsDNA, one strand shown
Summary of the method: as §1

ELK4 = molecular target: T3, ELK4 (Homo sapiens, UniProt P28324-2 1-405); conditions: protein: recombinant; tags: N-terminal GST; dsDNA, one strand shown
T3 sequence: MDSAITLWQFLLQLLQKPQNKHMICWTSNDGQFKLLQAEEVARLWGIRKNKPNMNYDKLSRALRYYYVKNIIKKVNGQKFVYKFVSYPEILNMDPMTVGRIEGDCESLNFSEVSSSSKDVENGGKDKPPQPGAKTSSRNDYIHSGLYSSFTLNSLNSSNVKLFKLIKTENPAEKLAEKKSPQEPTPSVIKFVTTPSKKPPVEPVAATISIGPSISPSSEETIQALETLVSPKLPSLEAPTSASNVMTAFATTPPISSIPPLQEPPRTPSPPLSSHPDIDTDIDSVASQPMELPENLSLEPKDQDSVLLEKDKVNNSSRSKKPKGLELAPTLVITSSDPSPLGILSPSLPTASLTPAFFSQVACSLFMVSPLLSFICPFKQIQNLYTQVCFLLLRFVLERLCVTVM
Summary of the method: as §1

ETV2 = molecular target: T4, ETV2 (Homo sapiens, UniProt O00321 1-342); conditions: protein: recombinant; tags: N-terminal GST; dsDNA, one strand shown
T4 sequence: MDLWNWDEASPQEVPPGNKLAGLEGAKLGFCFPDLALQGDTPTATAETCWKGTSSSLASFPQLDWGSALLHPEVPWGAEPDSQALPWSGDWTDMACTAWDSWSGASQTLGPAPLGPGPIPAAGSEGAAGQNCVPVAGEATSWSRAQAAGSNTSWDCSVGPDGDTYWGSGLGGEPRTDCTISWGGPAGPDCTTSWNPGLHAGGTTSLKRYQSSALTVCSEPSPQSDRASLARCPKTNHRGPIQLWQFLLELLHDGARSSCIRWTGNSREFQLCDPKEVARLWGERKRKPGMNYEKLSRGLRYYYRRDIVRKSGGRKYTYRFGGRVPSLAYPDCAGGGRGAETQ
Summary of the method: as §1

ELF3 = molecular target: T5, ELF3 (Homo sapiens, UniProt P78545 1-371); conditions: protein: recombinant; tags: N-terminal GST; dsDNA, one strand shown
T5 sequence: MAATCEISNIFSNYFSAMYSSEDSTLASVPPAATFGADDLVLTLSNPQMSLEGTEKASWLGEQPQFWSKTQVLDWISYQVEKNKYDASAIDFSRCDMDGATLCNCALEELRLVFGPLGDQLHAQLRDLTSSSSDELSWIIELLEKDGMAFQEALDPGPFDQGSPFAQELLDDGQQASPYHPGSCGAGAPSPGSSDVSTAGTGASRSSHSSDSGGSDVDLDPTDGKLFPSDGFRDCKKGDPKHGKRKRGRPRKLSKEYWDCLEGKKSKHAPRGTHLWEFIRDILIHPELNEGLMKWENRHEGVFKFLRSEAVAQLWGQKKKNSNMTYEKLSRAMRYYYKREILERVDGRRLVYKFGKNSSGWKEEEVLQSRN
Summary of the method: as §1

CRX = CRX (Homo sapiens, UniProt O43186 1-299); conditions: protein: recombinant; tags: N-terminal GST; dsDNA, one strand shown
Summary of the method: as §1

ETV1 = ETV1 (Homo sapiens, UniProt P50549 1-477); conditions: protein: recombinant; tags: N-terminal GST; dsDNA, one strand shown
Summary of the method: as §1

Sequence of ELF4 (Q99607 whole entry): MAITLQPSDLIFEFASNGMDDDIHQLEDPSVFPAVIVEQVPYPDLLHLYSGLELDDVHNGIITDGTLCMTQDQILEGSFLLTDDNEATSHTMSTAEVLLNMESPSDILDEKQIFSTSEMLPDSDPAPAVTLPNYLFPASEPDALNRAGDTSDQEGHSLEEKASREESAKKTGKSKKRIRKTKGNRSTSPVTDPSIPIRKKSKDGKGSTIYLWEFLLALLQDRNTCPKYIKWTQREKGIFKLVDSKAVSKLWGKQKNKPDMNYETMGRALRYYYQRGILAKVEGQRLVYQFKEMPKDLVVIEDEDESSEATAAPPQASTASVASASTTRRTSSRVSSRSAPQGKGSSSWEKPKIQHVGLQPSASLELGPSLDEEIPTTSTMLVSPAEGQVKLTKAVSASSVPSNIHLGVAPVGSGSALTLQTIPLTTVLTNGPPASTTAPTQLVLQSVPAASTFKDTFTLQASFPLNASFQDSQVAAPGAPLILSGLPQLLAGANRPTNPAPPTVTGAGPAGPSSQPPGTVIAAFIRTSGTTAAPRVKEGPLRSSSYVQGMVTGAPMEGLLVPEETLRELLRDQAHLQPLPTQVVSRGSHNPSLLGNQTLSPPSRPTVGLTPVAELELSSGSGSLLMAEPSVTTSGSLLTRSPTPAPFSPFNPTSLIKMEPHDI
Sequence of ETV1 (P50549 whole entry): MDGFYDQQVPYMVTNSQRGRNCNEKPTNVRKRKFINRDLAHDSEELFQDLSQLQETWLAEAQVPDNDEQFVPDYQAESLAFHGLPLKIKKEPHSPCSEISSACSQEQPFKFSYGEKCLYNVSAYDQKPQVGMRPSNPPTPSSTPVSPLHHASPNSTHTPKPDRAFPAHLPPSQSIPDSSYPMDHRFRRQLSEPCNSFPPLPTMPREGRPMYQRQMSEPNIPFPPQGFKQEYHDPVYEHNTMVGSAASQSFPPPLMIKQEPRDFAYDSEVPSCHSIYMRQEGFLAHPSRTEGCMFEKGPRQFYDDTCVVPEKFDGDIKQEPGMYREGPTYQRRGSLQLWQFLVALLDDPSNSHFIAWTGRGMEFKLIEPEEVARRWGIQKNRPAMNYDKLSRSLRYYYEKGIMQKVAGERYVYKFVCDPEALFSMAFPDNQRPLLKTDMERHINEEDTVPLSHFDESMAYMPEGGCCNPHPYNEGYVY
Sequence of HSF1 (Q00613 whole entry): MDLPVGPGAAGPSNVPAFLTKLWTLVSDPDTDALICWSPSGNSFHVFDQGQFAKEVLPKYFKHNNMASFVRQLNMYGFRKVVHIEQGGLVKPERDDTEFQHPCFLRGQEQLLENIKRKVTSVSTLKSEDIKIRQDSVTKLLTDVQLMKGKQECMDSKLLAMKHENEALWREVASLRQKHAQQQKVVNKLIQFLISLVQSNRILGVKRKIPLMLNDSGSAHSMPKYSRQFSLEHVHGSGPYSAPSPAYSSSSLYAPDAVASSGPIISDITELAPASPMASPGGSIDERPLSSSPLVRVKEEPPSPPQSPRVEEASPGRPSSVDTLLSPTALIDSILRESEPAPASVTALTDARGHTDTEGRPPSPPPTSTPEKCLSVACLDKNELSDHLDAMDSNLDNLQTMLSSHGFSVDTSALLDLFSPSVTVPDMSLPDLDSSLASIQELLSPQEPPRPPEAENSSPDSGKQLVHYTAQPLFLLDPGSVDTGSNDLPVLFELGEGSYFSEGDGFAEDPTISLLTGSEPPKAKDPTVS
Sequence of CRX (O43186 whole entry): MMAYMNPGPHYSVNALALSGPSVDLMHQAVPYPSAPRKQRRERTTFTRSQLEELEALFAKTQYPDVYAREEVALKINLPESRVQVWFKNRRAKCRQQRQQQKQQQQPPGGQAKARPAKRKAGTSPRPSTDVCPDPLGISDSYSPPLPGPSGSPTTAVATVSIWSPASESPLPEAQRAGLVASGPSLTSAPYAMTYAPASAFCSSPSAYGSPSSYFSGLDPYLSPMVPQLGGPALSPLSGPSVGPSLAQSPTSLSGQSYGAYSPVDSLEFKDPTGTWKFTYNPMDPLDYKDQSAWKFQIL
Sequence of ETV5 (P41161 whole entry): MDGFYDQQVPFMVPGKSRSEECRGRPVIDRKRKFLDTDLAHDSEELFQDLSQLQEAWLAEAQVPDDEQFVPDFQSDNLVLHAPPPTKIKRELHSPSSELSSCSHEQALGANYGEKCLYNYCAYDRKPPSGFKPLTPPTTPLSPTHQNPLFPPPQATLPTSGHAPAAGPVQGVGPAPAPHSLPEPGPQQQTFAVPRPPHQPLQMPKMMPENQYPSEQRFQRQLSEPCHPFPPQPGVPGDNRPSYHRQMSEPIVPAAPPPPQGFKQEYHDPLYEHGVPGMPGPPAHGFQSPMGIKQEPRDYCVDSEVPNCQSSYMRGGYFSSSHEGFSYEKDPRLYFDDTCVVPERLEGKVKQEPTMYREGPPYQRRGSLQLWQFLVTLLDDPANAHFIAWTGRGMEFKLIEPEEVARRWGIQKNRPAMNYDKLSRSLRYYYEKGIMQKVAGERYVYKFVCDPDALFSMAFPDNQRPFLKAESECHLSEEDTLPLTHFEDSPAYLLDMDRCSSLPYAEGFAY

Row | Sequence | binding signal (FEV) | binding signal (ETV5) | binding signal (HSF1) | binding signal (SPIC) | binding signal (ELF4) | binding signal (ELK4) | binding signal (ETV2) | binding signal (ELF3) | binding signal (CRX) | binding signal (ETV1)
1 | TGATAT | 1.07 fold enrichment (6-mer frequency, TF over GST control) | 1.1 fold enrichment (6-mer frequency, TF over GST control) | 1.01 fold enrichment (6-mer frequency, TF over GST control) | 1.05 fold enrichment (6-mer frequency, TF over GST control) | 1.12 fold enrichment (6-mer frequency, TF over GST control) | 1.14 fold enrichment (6-mer frequency, TF over GST control) | 1.21 fold enrichment (6-mer frequency, TF over GST control) | 1.04 fold enrichment (6-mer frequency, TF over GST control) | 1.08 fold enrichment (6-mer frequency, TF over GST control) | 
2 | TGCGTT |  | 1.07 fold enrichment (6-mer frequency, TF over GST control) | 1 fold enrichment (6-mer frequency, TF over GST control) | 1.13 fold enrichment (6-mer frequency, TF over GST control) | 1.05 fold enrichment (6-mer frequency, TF over GST control) | 1.19 fold enrichment (6-mer frequency, TF over GST control) | 1.16 fold enrichment (6-mer frequency, TF over GST control) | 1.25 fold enrichment (6-mer frequency, TF over GST control) |  | 1.02 fold enrichment (6-mer frequency, TF over GST control)
3 | ACTGCG | 1.26 fold enrichment (6-mer frequency, TF over GST control) | 1.21 fold enrichment (6-mer frequency, TF over GST control) | 1.06 fold enrichment (6-mer frequency, TF over GST control) | 1.14 fold enrichment (6-mer frequency, TF over GST control) | 1.28 fold enrichment (6-mer frequency, TF over GST control) | 1.06 fold enrichment (6-mer frequency, TF over GST control) | 1.42 fold enrichment (6-mer frequency, TF over GST control) | 1.16 fold enrichment (6-mer frequency, TF over GST control) |  | 1.27 fold enrichment (6-mer frequency, TF over GST control)
4 | CGACTA | 1.31 fold enrichment (6-mer frequency, TF over GST control) | 1.25 fold enrichment (6-mer frequency, TF over GST control) | 1.52 fold enrichment (6-mer frequency, TF over GST control) | 1.47 fold enrichment (6-mer frequency, TF over GST control) | 1.48 fold enrichment (6-mer frequency, TF over GST control) | 1.58 fold enrichment (6-mer frequency, TF over GST control) | 1.49 fold enrichment (6-mer frequency, TF over GST control) | 1.41 fold enrichment (6-mer frequency, TF over GST control) | 1.52 fold enrichment (6-mer frequency, TF over GST control) | 1.4 fold enrichment (6-mer frequency, TF over GST control)
5 | TGGTAG |  | 1.07 fold enrichment (6-mer frequency, TF over GST control) | 1.06 fold enrichment (6-mer frequency, TF over GST control) | 1.08 fold enrichment (6-mer frequency, TF over GST control) | 1.11 fold enrichment (6-mer frequency, TF over GST control) | 1.37 fold enrichment (6-mer frequency, TF over GST control) | 1.04 fold enrichment (6-mer frequency, TF over GST control) | 1.13 fold enrichment (6-mer frequency, TF over GST control) |  | 1.05 fold enrichment (6-mer frequency, TF over GST control)
6 | CAACTC | 1.23 fold enrichment (6-mer frequency, TF over GST control) | 1.22 fold enrichment (6-mer frequency, TF over GST control) | 1.12 fold enrichment (6-mer frequency, TF over GST control) | 1.33 fold enrichment (6-mer frequency, TF over GST control) | 1.27 fold enrichment (6-mer frequency, TF over GST control) | 1.2 fold enrichment (6-mer frequency, TF over GST control) | 1.3 fold enrichment (6-mer frequency, TF over GST control) | 1.24 fold enrichment (6-mer frequency, TF over GST control) | 1.01 fold enrichment (6-mer frequency, TF over GST control) | 1.18 fold enrichment (6-mer frequency, TF over GST control)
7 | CTCGCC | 1.21 fold enrichment (6-mer frequency, TF over GST control) | 1.23 fold enrichment (6-mer frequency, TF over GST control) | 1.06 fold enrichment (6-mer frequency, TF over GST control) | 1.2 fold enrichment (6-mer frequency, TF over GST control) | 1.29 fold enrichment (6-mer frequency, TF over GST control) | 1.31 fold enrichment (6-mer frequency, TF over GST control) | 1.32 fold enrichment (6-mer frequency, TF over GST control) | 1.43 fold enrichment (6-mer frequency, TF over GST control) |  | 1.26 fold enrichment (6-mer frequency, TF over GST control)
8 | TTCTTG | 1.29 fold enrichment (6-mer frequency, TF over GST control) | 1.41 fold enrichment (6-mer frequency, TF over GST control) | 1.98 fold enrichment (6-mer frequency, TF over GST control) | 1.31 fold enrichment (6-mer frequency, TF over GST control) | 1.43 fold enrichment (6-mer frequency, TF over GST control) | 1.34 fold enrichment (6-mer frequency, TF over GST control) | 1.18 fold enrichment (6-mer frequency, TF over GST control) | 1.46 fold enrichment (6-mer frequency, TF over GST control) | 1.55 fold enrichment (6-mer frequency, TF over GST control) | 1.47 fold enrichment (6-mer frequency, TF over GST control)
